From PubChem BioAssay come the findings set out here.

Test [1] concerns the target PEG-3 (UniProt Q6IN02). Description: Peg3 promoter luciferase inhibitors, potency, dose response, cell-based, HeLa, CREF/GAPDH counter-screen panel (AID 624167). Conditions: CREF/GAPDH counter-screens; HeLa PEG-Prom luciferase reporter, overnight, run 1, dose range 1, at 100 µM (top of the series) unless noted. (In general: A counterscreen serves to expose hits that act by an unwanted route or on another target.)

Test [2] has as its target PEG-3 (UniProt Q6IN02). The description is as above. As to conditions: CREF/GAPDH counter-screens; HeLa PEG-Prom luciferase reporter, overnight, run 2, dose range 1, at 100 µM (top of the series) unless noted; in the data active = activity above about 50%; inactive = the rest.
Test [3] concerns Rat fibroblasts (CREF). Described as above. As to conditions: CREF/GAPDH counter-screens; run 1, dose range 1, at 100 µM (top of the series).
Test [4] concerns Rat fibroblasts (CREF). The test is described as above. Conditions: CREF/GAPDH counter-screens; run 2, dose range 1, at 100 µM (top of the series).
Test [5] deals with Tumor necrosis factor receptor superfamily member 10B (Homo sapiens) (UniProt O14763). Description: caspase-8 TRAIL sensitization, hit retest, confirmation, cell-based, NB7+caspase-8, with/without TRAIL, luminescence panel (AID 651596). As to conditions: NB7 neuroblastoma + caspase-8, TRAIL sensitization, luminescence viability, with TRAIL, mean of runs, at 10 µM, stronger effect = higher value.

Test in test [6]: as above
Conditions: NB7 neuroblastoma + caspase-8, without TRAIL, luminescence viability, without TRAIL, mean of runs, at 10 µM.

PEG-3, sequence (Q6IN02 whole entry, looked up): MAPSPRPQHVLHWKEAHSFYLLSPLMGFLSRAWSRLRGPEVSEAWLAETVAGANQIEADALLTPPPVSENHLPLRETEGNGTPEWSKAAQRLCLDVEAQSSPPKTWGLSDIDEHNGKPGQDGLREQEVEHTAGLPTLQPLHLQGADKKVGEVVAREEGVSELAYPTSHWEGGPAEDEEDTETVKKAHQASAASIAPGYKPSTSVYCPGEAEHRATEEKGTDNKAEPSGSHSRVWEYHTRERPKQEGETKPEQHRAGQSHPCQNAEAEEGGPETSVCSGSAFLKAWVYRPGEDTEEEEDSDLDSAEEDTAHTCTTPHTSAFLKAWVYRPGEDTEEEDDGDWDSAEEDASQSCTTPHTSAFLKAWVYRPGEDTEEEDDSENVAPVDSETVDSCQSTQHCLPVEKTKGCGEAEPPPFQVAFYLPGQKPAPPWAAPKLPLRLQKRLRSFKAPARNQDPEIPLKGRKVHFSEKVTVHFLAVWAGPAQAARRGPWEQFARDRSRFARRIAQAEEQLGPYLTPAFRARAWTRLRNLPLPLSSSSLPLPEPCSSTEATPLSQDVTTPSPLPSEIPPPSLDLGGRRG
Tumor necrosis factor receptor superfamily member 10B (Homo sapiens), sequence (O14763 whole entry, looked up): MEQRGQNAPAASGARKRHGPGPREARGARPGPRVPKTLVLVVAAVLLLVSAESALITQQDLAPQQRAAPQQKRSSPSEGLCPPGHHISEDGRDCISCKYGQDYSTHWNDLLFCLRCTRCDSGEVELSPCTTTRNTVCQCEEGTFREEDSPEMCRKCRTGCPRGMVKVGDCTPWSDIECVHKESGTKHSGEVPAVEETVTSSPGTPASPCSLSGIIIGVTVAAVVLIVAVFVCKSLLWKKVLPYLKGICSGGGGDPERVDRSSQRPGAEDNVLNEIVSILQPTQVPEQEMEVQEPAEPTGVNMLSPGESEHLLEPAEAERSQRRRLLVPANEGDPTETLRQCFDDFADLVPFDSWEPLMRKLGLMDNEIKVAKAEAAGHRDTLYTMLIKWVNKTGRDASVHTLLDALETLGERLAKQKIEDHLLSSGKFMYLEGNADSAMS

A word on the inhibition: it is the relative decrease from the control value, in per cent. For the compound `O=[N+]([O-])c1nn(-c2ccc3c(c2)OCCO3)n(O)c1=Nc1ccc(Cl)cc1`, the inhibition in test [1] was determined as 48.4%; in test [2], 73.7%; in test [3], 13.6%; in test [4], 8.03%.
For `CCOC(=O)c1c(SCCN2CCCCC2)n(-c2ccccc2)c(=S)n(-c2ccccc2)c1=O`, the inhibition in test [1] came to 97.7%; in test [2] it was 102%; in test [3], 90.4%; in test [4], 94.6%.
Take `CN(C(=O)COC(=O)/C=C/c1cccc([N+](=O)[O-])c1)C1CCS(=O)(=O)C1` (stereo not given): the inhibition in test [1] came out at 47.5%; in test [2] it was 44.7%; in test [3] it was 6.76%; in test [4], 36.6%.
Consider `O=C(Cn1ncc(Cl)c(Cl)c1=O)N1CCc2ccccc21`, for which the inhibition in test [1] came to 99.5%; in test [2], 98.6%; in test [3], 96.2%; in test [4], 95.5%. Also, the figures for the activity in test [5] and in test [6] were 99.5% and 99.6%, respectively.
For `O=C(COc1ccc(Cl)cc1Cl)Nc1ccccn1`, the inhibition in test [1] stood at 94%; in test [2], 98.4%; in test [3], 101%; in test [4], 99.7%.
On the same counts, the results for `O=C1C=CC(=O)N1c1ccc(-c2nc3ccccc3o2)cc1` are 99.3%, 101%, 101% and 100%.
With `Cc1ccc(NC(=S)NC(=O)c2ccc(F)cc2)cc1S(=O)(=O)Nc1ccccc1Cl`, the inhibition in test [1] was 70.7%; in test [2], 36.1%; in test [3] it was -12%; in test [4], 91.7%.
For the compound `COc1cccc(NC(=O)c2nc(S(C)(=O)=O)ncc2Cl)c1`, the inhibition in test [1] was 99.3%; in test [2] it was 101%; in test [3], 99.4%; in test [4] it was 99.1%. Further, the results for the activity in test [5] and in test [6] were 13.1% and 19.6%, respectively.
On to `CN1CCC2(CC1)N=C(c1ccc(F)cc1)C(=S)N2C(=O)c1ccc(C(C)(C)C)cc1`, for which the inhibition in test [1] was 102%; in test [2], 99%; in test [3], 98.7%; in test [4], 68.4%.
Take `C=C1CC2(OC1=O)c1ccccc1CCc1ccccc12`: the inhibition worked out at 102% in test [1], 101% in test [2], 95.7% in test [3] and 97.7% in test [4]. The figures for the activity in test [5] and in test [6] were 97.2% and 99.3%, respectively.
On to `COc1cc(NS(C)(=O)=O)ccc1Nc1c2ccccc2nc2ccccc12`, for which the inhibition in test [1] amounted to 102%; in test [2], 99.2%; in test [3] it was 86.1%; in test [4] it was 95.2%.
For the compound `OCC1OC(n2ccc3c(NO)ncnc32)C(O)C1O` (stereo not given), the inhibition is 99.4% in test [1], 101% in test [2], 95.4% in test [3] and 94.6% in test [4]. In addition, the activity in test [5] was found to be 98.8%; in test [6] it was 99.1%.
As for `Cc1cccc(/C=N/Nc2ccc3ccccc3n2)c1`, the inhibition in test [1] turned out to be 101%; in test [2] it was 101%; in test [3] it was 94.2%; in test [4], 96.2%. Also, the activity is 82.4% in test [5] and 78.5% in test [6].
Turning to `O=C(CN1C(=O)c2ccccc2S1(=O)=O)c1ccc2c(c1)OCCCO2`, the inhibition amounted to 98.1% in test [1], 98.8% in test [2], 99.7% in test [3] and 99.4% in test [4]. Moreover, the values for the activity in test [5] and in test [6] were 95.4% and 94.1%, respectively.
Regarding `CC1=CC2C(C(O)CC3(C)C2CC(C)C32OCOC23COCO3)C2(C)C/C(=C\O)C(=O)C=C12` (stereo not given), the inhibition is 102% in test [1], 101% in test [2], 100% in test [3] and 100% in test [4]. Further, the activity in test [5] worked out at 94.3%; in test [6] it was 98.1%.
With `Cc1ccccc1OCC(O)CNC1CCC(NCC(O)COc2ccccc2C)CC1` (stereo not given), the inhibition in test [1] is 94.1%; in test [2], 95.8%; in test [3], 98.1%; in test [4] it was 97.9%. In addition, the activity turned out to be 94.4% in test [5] and 99.8% in test [6].
In the case of `Clc1cccc(-c2nc(-c3ccccn3)no2)c1`, the inhibition was 89.2% in test [1], 92.5% in test [2], 96.4% in test [3] and 94.4% in test [4]. Moreover, the figures for the activity in test [5] and in test [6] were 84.3% and 82.3%, respectively.
On to `C=CCn1c(C)cc(C(=O)CN2C(=O)c3ccccc3S2(=O)=O)c1C`, for which the inhibition in test [1] amounted to 94.5%; in test [2], 96.6%; in test [3], 99.2%; in test [4] it was 96.4%. Further, the activity in test [5] was 88.8%; in test [6], 91.4%.
`CCCn1c(C)cc(C(=O)CN2C(=O)c3ccccc3S2(=O)=O)c1C`: the inhibition in test [1] came out at 97.5%; in test [2], 98.9%; in test [3], 91.2%; in test [4], 92.1%. Besides, the activity in test [5] was 60.1%; in test [6] it was 62.3%.
As for `c1cc2c(cc1C1=NNC(=NC3CC3)SC1)OCCO2`, the inhibition in test [1] was 98.9%; in test [2], 99%; in test [3], 99.2%; in test [4], 91.3%. Moreover, the activity in test [5] is 93.3%; in test [6], 90.9%.
In the case of `O=C(NCCc1ccccc1F)c1ccc2c(c1)OCCO2`, the inhibition in test [1] came to 98.5%; in test [2], 102%; in test [3], 100%; in test [4], 99.8%. The activity worked out at 90.4% in test [5] and 91% in test [6].
On to `CCOC(=O)c1cnc(Nc2nc3ccccc3o2)nc1C`, for which the inhibition was determined as 85.5% in test [1], 81.8% in test [2], 92% in test [3] and 93% in test [4]. For the same compound, the activity was 92.1% in test [5] and 91.1% in test [6].
`CC(C)(C)C(=O)Nc1ccc(NC(=O)c2ccco2)nc1`: the inhibition was found to be 102% in test [1], 101% in test [2], 100% in test [3] and 100% in test [4]. Besides, the activity in test [5] worked out at 98.7%; in test [6], 98.5%.
As to `COc1ccc(OCc2cccc(C(=O)O)c2)cc1`, the inhibition in test [1] is 98.7%; in test [2], 102%; in test [3], 90.9%; in test [4] it was 89.6%. The activity worked out at 62.9% in test [5] and 55.2% in test [6].
In the case of `CN1CCN(c2ccc(-c3ccc4ccccc4n3)cc2)CC1`, the inhibition is 99.5% in test [1], 101% in test [2], 98.1% in test [3] and 98.6% in test [4]. Also, the activity in test [5] is 88.5%; in test [6], 84.3%.
Turning to `CCOC(=O)Cc1csc(NC(=S)NC(=O)c2ccc(Cl)cc2)n1`, the inhibition amounted to 77.7% in test [1], 73.4% in test [2], 88% in test [3] and 86.8% in test [4]. In addition, the activity in test [5] was 65.1%; in test [6], 63.8%.
Take `NC(C(=O)O)C1ON=C(Cl)C1O` (stereo not given): the inhibition in test [1] was 41.4%; in test [2], 43.8%; in test [3] it was -3.88%; in test [4], 9.67%. Also, the figures for the activity in test [5] and in test [6] were 82.5% and 88.3%, respectively.
`Cc1ccccc1-c1nc(-c2ccccn2)no1`: the inhibition in test [1] was 96.7%; in test [2], 92%; in test [3], 99.5%; in test [4], 99.3%. The activity in test [5] is 88.8%; in test [6], 86.8%.
As to `COCCn1c(C)cc(C(=O)CSc2nnc(C)s2)c1C`, the inhibition in test [1] turned out to be 96.1%; in test [2], 94.9%; in test [3], 90.8%; in test [4] it was 90.7%. Also, the values for the activity in test [5] and in test [6] were 53.5% and 49%, respectively.
Regarding `C(=NN1CCCCCC1)c1ccc2ccccc2n1`, the inhibition in test [1] is 102%; in test [2], 101%; in test [3] it was 101%; in test [4] it was 100%. For the same compound, the activity was found to be 95.4% in test [5] and 94.3% in test [6].
As for `CC(=O)c1cccc(-c2ccnc3c2CC(C(=O)Nc2cccc(NS(C)(=O)=O)c2)O3)c1` (stereo not given), the inhibition in test [1] came to 58%; in test [2] it was 65%; in test [3] it was 30%; in test [4], 47.2%. For the same compound, the values for the activity in test [5] and in test [6] were 74.9% and 73.6%, respectively.
